Values joined by “and” are separate entries in the source; they are usually repeats but may differ in a detail not shown here. Equal values may be shown once. Results filed as inconclusive are left out. A structure can be active in one record and inactive in another. Active and inactive are the calls of the source. How the source made its calls: active means hit-call score of the fitted dose curve at least 0.9, where 1 is the maximum; inconclusive means response in the unintended direction; inactive means score below 0.9.

Here are results for 19 compounds from PubChem BioAssay (EPA / NIEHS).

human Serotonin, 5-Hydroxytryptamine Receptor 3 (5HT3), HTR3A (gene 3359), sequence (P46098 whole entry, looked up): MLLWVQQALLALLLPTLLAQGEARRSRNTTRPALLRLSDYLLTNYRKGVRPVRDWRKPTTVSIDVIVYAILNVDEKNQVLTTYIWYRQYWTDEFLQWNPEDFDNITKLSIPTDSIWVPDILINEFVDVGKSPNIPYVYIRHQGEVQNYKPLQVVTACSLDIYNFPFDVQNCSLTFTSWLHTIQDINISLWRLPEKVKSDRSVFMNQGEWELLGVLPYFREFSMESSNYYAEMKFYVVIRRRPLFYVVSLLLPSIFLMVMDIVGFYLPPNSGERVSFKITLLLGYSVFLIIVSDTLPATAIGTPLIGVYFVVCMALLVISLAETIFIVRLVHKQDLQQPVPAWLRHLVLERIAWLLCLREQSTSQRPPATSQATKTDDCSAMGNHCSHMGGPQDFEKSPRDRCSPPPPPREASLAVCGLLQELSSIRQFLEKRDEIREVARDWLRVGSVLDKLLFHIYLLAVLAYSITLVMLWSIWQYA
rat Thyrotropin Releasing Hormone Receptor (TRH), Trhr (gene 25570), sequence (Q01717 whole entry, looked up): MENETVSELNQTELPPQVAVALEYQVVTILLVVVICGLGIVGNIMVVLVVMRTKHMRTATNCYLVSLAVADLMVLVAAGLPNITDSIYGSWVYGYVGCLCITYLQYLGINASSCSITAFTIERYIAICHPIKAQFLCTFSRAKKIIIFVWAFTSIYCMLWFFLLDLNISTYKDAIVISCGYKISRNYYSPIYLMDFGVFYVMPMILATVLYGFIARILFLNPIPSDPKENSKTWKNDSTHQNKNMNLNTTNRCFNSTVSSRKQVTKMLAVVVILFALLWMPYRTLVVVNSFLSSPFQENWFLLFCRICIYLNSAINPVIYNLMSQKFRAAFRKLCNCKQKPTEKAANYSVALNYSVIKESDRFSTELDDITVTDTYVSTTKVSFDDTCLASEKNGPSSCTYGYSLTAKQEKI
rat Glutamate, AMPA Site (AMPA), Gria1 (gene 50592), sequence (P19490 whole entry, looked up): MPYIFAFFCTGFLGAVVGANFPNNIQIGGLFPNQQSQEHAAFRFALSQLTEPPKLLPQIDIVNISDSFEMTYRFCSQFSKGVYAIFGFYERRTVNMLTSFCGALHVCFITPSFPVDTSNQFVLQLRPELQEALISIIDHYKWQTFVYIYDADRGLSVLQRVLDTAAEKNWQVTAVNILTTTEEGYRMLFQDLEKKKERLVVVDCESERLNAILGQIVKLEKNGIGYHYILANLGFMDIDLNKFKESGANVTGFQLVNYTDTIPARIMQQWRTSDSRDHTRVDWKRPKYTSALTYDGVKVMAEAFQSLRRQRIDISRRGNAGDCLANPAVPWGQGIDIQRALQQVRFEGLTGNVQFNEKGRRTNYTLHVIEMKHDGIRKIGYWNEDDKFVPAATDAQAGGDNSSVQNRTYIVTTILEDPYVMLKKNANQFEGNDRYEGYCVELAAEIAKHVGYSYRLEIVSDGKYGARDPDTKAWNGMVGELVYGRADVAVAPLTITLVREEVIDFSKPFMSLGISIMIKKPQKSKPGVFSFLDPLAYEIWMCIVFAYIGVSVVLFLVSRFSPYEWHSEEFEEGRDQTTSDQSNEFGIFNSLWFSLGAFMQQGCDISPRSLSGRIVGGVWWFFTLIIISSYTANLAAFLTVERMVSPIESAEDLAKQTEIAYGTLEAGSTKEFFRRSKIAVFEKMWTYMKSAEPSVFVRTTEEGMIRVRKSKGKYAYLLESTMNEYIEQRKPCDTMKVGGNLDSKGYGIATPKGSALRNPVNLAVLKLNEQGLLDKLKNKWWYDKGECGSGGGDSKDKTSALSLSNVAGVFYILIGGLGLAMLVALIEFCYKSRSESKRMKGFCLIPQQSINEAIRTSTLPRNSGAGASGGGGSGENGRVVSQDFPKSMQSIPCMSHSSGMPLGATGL
human Peripheral-type Benzodiazepine Receptor (PBR), TSPO (gene 706), sequence (P30536 whole entry, looked up): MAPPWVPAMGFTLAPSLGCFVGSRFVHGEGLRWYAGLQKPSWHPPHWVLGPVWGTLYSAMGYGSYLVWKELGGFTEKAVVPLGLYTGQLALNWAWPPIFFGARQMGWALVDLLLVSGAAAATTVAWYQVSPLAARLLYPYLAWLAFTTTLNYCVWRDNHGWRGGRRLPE

The target in one experiment is Sodium channel protein type 1 subunit alpha (Rattus norvegicus) (UniProt P04774). Briefly: NVS_IC_rNaCh_site2: NovaScreen (NVS) Ion Channel Assay for rat Sodium Channel, Site 2 (NaCh) (AID 2283322).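 Further: hit means loss of radioligand binding signal relative to DMSO so AC50 marks displacement.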 The method in brief: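 Membranes: rat forebrain. Format: competitive radioligand displacement, filter separation, scintillation readout, 1 h exposure. Primary screen in duplicate at 25 uM; actives retested in concentration series.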
A word on the AC50: it is the concentration giving half of the maximal activity seen. `CC(C)(c1ccccc1)c1ccc(O)cc1`: the AC50 is 31.4 µM (active).
Still for that read-out and setting: next, `O=C(N[C@H]1CN2CCC1CC2)c1cc2ccoc2cn1`: 11.7 µM (active); `C[C@]12CCC(=O)C=C1CC[C@@H]1[C@@H]2CC[C@]2(C)C(=O)CC[C@@H]12`: 25 µM (active); `CCC(C)(c1ccc(O)cc1)c1ccc(O)cc1`: 13.7 µM (active).
For the compound `COc1ccc(O)c(C(C)(C)C)c1`, the AC50 is 38.2 µM (active).
The same measure, in the same setting: next, `C[C@]12CCC(=O)C=C1CC[C@@H]1[C@@H]2CC[C@@]2(C)[C@H]1CC[C@]2(C)O`: 3.26 µM (active); `CCCCCCCCCC[N+](C)(C)CCCCCCCCCC`: 1.03 µM (active).
The same measure, in the same setting: next, `Oc1ccc(C(c2ccc(O)cc2)(C(F)(F)F)C(F)(F)F)cc1`: 5.87 µM (active); `CC1=C2C[C@H]3[C@@H](CC=C4C[C@@H](O)CC[C@@]43C)[C@@H]2CC[C@]12O[C@@H]1C[C@H](C)CN[C@H]1[C@H]2C`: 0.171 µM (active).

Another experiment concerns the target rat Glutamate, AMPA Site (AMPA), Gria1 (gene 50592) (UniProt P19490). Briefly: NVS_LGIC_rAMPA: NovaScreen (NVS) Ligand-Gated Ion Channel Assay for rat Glutamate, AMPA Site (AMPA) (AID 2283324). The method in brief:
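Rat forebrain membranes; radioligand binding read 1 h after dosing by filtration and scintillation counting. Duplicate single-point screen at 25 uM, then concentration-response to 50 uM for threshold hits (e.g. 30% inhibition); loss of signal vs DMSO.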
For `Cc1cccc(C)c1N`, the compound was called inactive.
As to `CC(c1ccc(O)cc1)(c1ccc(O)cc1)c1ccc(O)cc1`, the compound was called inactive.
Same read-out and setting: for `Clc1ccc(C(c2ccccc2Cl)C(Cl)(Cl)Cl)cc1` (stereo not given) the value was “inactive”.

The next experiment deals with human Serotonin, 5-Hydroxytryptamine Receptor 3 (5HT3), HTR3A (gene 3359) (UniProt P46098). The experiment can be described thus: NVS_LGIC_h5HT3: NovaScreen (NVS) Ligand-Gated Ion Channel Assay for human Serotonin, 5-Hydroxytryptamine Receptor 3 (5HT3) (AID 2283325). How it is done:
NVS_LGIC_h5HT3 is a biochemical, single-readout assay that uses extracted gene-proteins from HEK293 in a cell-free assay. Measurements were taken 1 hour after chemical dosing in a 96-well plate.NVS_LGIC_h5HT3 is one of one assay component(s) measured or calculated from the NVS_LGIC_h5HT3 assay. It is designed to make measurements of radioligand binding, a form of binding reporter, as detected with scintillation counting signals by Filter-based radiodetection technology.Data from the assay component NVS_LGIC_h5HT3 was analyzed into 1 assay endpoint. This assay endpoint, NVS_LGIC_h5HT3, was analyzed in the positive analysis fitting direction relative to DMSO as the negative control and baseline of activity. Using a type of binding reporter, loss-of-signal activity can be used to understand changes in the binding as they relate to the gene HTR3A. Furthermore, this assay endpoint can be referred to as a primary readout, because the performed assay has only produced 1 assay endpoint. To generalize the intended target to other relatable targets, this assay endpoint is annotated to the ion channel intended target family, where the subfamily is ligand-gated ion channel.
(§1) Binding assays used specific radioligands (tritiated, iodinated) with non-radioactive competitive displacement ligands in agonist or antagonist protocols (as indicated) and various reference compounds and inhibitors to titrate specific binding to receptors and transporters. Most enzyme assays (CYPs, kinases, phosphatases, proteases, HDACs) used recombinant protein and specific substrates (fluorescence mostly, some colorimetric and radioactive) and inhibitors, followed by a biochemical separation of substrate and product. All assays for the biochemical HTS were initially run in duplicate at a single concentration (10 uM for CYP450 assays and 25 uM for all others). Assay-chemical combinations meeting a pre-defined threshold (e.g., 30% inhibition and other criteria defined below) were then run in singleton concentration-response format with maximum concentration of 20 uM for CYPs and 50 uM for all others. Each assay was run with positive and negative controls, and concurrent controls on every plate. The follow-up (secondary) screen tested active chemical-pairs in concentration series, as well as a few additional assays not tested in the primary screen, some selected negative inactives, and several cases re-run in the concentration series for confirmatory purposes.
As for `O=C(N[C@H]1CN2CCC1CC2)c1cc2ccoc2cn1`, the AC50 was 1.35 µM (active).
Take `Clc1ccc(Cl)cc1`: the compound was classed as inactive.
For `CCCCCCCCCC[N+](C)(C)CCCCCCCCCC`, the compound was called inactive.
Same read-out and setting: for `CCCCCCCCCc1ccc(O)cc1` the value was “inactive”; for `O=C(O)C(F)(F)C(F)(F)C(F)(F)C(F)(F)C(F)(F)F`, “inactive”.

A further experiment concerns the target rat Glutamate, NMDA Agonist Site (GluNMDA), Grin1 (gene 24408) (UniProt P35439). Briefly: NVS_LGIC_rGluNMDA_Agonist: NovaScreen (NVS) Ligand-Gated Ion Channel Assay for rat Glutamate, NMDA Agonist Site (GluNMDA) (AID 2283327). The method in brief: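 Rat forebrain membranes, radioligand binding in the agonist-site protocol; 1 h after dosing; filter-based scintillation counting. Single-concentration duplicate screen at 25 uM, then concentration-response up to 50 uM for actives; gain-of-signal vs DMSO.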
In the case of `CCC(C)(c1ccc(O)cc1)c1ccc(O)cc1`, the AC50 is 16.4 µM (active).
On the same count and under the same terms, next, `Oc1ccc(C(c2ccc(O)cc2)(C(F)(F)F)C(F)(F)F)cc1`: 19.5 µM (active).
As to `CCSC(=O)N(CC)C1CCCCC1`, the compound was called inactive.
On the same count and under the same terms, next, `CC(c1ccc(O)cc1)(c1ccc(O)cc1)c1ccc(O)cc1`: “inactive”.

The next experiment concerns the target rat Thyrotropin Releasing Hormone Receptor (TRH), Trhr (gene 25570) (UniProt Q01717). The experiment can be described thus: NVS_GPCR_rTRH: NovaScreen (NVS) G Protein-Coupled Receptor Assay for rat Thyrotropin Releasing Hormone Receptor (TRH) (AID 2283329).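 Further: hit means lower bound tracer signal versus DMSO baseline.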 The method in brief:
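Rat forebrain membranes; radioligand displacement at TRH receptor by filter-based scintillation counting, read 4 h after dosing. Duplicate single-point screen at 25 uM, actives rerun in concentration series; loss of signal relative to DMSO.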
Regarding `CCNc1nc(NC(C)C)nc(SC)n1`, the outcome was inactive.
For the compound `C[C@]12CCC(=O)C=C1CC[C@@H]1[C@@H]2CC[C@@]2(C)[C@H]1CC[C@]2(C)O`, the outcome was inactive.
For `CCCCCCCCCc1ccc(O)cc1`, the outcome was inactive.

The target in another experiment is rat Oxytocin Receptor (OXT), Oxtr (gene 25342) (UniProt P70536). The experiment can be described thus: NVS_GPCR_rOXT: NovaScreen (NVS) G Protein-Coupled Receptor Assay for rat Oxytocin Receptor (OXT) (AID 2283330). How it is done: NVS_GPCR_rOXT is a biochemical, single-readout assay that uses extracted gene-proteins from Rat uterine membranes in a tissue-based cell-free assay. Measurements were taken 1 hour after chemical dosing in a 48-well plate.NVS_GPCR_rOXT is one of one assay component(s) measured or calculated from the NVS_GPCR_rOXT assay. It is designed to make measurements of radioligand binding, a form of binding reporter, as detected with scintillation counting signals by Filter-based radiodetection technology.Data from the assay component NVS_GPCR_rOXT was analyzed into 1 assay endpoint. This assay endpoint, NVS_GPCR_rOXT, was analyzed in the positive analysis fitting direction relative to DMSO as the negative control and baseline of activity. Using a type of binding reporter, loss-of-signal activity can be used to understand changes in the binding as they relate to the gene Oxtr. Furthermore, this assay endpoint can be referred to as a primary readout, because the performed assay has only produced 1 assay endpoint. To generalize the intended target to other relatable targets, this assay endpoint is annotated to the gpcr intended target family, where the subfamily is rhodopsin-like receptor.
rat Oxytocin Receptor (OXT), Oxtr (gene 25342), sequence (P70536 whole entry, looked up): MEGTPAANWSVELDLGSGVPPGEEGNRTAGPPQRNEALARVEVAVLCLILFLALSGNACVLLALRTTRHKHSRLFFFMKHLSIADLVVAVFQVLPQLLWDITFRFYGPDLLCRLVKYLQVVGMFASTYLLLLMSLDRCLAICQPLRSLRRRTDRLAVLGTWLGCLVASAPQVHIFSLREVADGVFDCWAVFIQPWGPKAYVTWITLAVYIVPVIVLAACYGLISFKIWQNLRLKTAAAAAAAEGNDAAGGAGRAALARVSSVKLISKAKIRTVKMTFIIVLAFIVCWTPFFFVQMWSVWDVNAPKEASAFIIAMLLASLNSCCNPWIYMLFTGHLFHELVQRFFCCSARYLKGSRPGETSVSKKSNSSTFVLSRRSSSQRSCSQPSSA
as §1
`Clc1ccc(Cl)cc1`: the compound was called inactive.
Regarding `CCCCCCCCCC[N+](C)(C)CCCCCCCCCC`, the AC50 was 18.6 µM (active).
Regarding `Oc1ccc(C(c2ccc(O)cc2)(C(F)(F)F)C(F)(F)F)cc1`, the AC50 is 13.6 µM (active).

A further experiment deals with human Peripheral-type Benzodiazepine Receptor (PBR), TSPO (gene 706) (UniProt P30536). The experiment can be described thus: NVS_MP_hPBR: NovaScreen (NVS) Membrane Protein Assay for human Peripheral-type Benzodiazepine Receptor (PBR) (AID 2283331).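 Further: hits reduce radioligand binding relative to DMSO baseline.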 The method in brief:
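Scintillation counts of filter-bound radioligand served as read-out after 1 h chemical dosing of human colonic membrane preparations. Activity was scored as signal loss against DMSO; initial duplicates at 25 uM, confirmatory concentration series afterward.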
For the compound `CC(C)(c1ccccc1)c1ccc(O)cc1`, the outcome was inactive.
In the case of `CCC(C)(c1ccc(O)cc1)c1ccc(O)cc1`, the AC50 is 9.64 µM (active) and 2.96 µM (active) and 14.1 µM (active).
Still for that read-out and setting: next, `CCCCCCCCCC[N+](C)(C)CCCCCCCCCC`: 21.5 µM (active).
In the case of `CCSC(=O)N(CC)C1CCCCC1`, the call was inactive.
Still for that read-out and setting: for `CCC(C)(CC)c1cc(NC(=O)c2c(OC)cccc2OC)on1` the value was “inactive”.

For a further experiment, the target named is rat Peripheral-type Benzodiazepine Receptor (PBR), Tspo (gene 24230) (UniProt P16257). The experiment can be described thus: NVS_MP_rPBR: NovaScreen (NVS) Membrane Protein Assay for rat Peripheral-type Benzodiazepine Receptor (PBR) (AID 2283335). The gist of the method: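 Rat kidney membranes; radioligand binding with displacement, filter-based scintillation counting, 1 h incubation. Primary screen in duplicate at 25 uM, actives followed in concentration series; loss of binding vs DMSO.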
rat Peripheral-type Benzodiazepine Receptor (PBR), Tspo (gene 24230), sequence (P16257 whole entry, looked up): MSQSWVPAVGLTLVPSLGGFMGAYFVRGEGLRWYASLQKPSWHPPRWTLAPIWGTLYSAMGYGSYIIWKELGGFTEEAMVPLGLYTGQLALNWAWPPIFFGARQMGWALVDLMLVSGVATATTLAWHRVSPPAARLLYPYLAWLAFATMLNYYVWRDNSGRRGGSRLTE
`CC(C)(c1ccccc1)c1ccc(O)cc1`: the compound was called inactive.
For the compound `CCC(C)(c1ccc(O)cc1)c1ccc(O)cc1`, the AC50 was 6.5 µM (active) and the result was inactive.
`Oc1ccc(C(c2ccc(O)cc2)(C(F)(F)F)C(F)(F)F)cc1`: the AC50 was 6.31 µM (active) and the compound was called inactive.
Take `CCSC(=O)N(CC)C1CCCCC1`: the compound was classed as inactive.
As to `CCC(C)(CC)c1cc(NC(=O)c2c(OC)cccc2OC)on1`, the call was inactive.
For `Cc1cc2c3c(c1)C(c1ccccc1)=N[C@@H](NC(=O)c1ccncc1)C(=O)N3CC2`, the AC50 was 9.63 µM (active).
